Results filed as inconclusive are left out. Calls of active or inactive are those of the source.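 The calls were made as follows, unless noted: active = normalized viability below 100% at a tested concentration; inactive = the rest.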

The nature of assay [1]: viability loss in pontine glioma line – cell-based, SU-DIPG-XVII, MIPE5.0, CellTiter-Glo, qHTS, dose response (AID 1347060; cut-off not given, nearly all actives have AC50 up to about 26 µM;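 as to AC50: cells exposed to compound for 48 hours before viability readout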). The settings on record: CellTiter-Glo ATP luminescence.
The nature of assay [2]: viability loss in pontine glioma line – cell-based, JHH-DIPG-1, MIPE4.0, CellTiter-Glo, qHTS, dose response (AID 1347062; cut-off not given, nearly all actives have AC50 up to about 27 µM;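 also: cells exposed to compound for two days before readout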). As to conditions: JHH-DIPG-1 viability, CellTiter-Glo ATP luminescence. A general note: In ATP-based viability assays light output follows the ATP content of the culture.
Assay [3] can be described thus: JHH-DIPG-1 glioma cell viability, MIPE5.0 library, CellTiter-Glo luminescence, qHTS (AID 1347067; cut-off not given, nearly all actives have AC50 up to about 26 µM;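 also: cells exposed to compound for 48 hours before readout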). The settings on record: JHH-DIPG-1 glioma viability, CellTiter-Glo ATP luminescence.
The nature of assay [4]: viability loss in pontine glioma line – cell-based, SU-DIPG-XIII, MIPE5.0, CellTiter-Glo, qHTS, dose response (AID 1347064; cut-off not given, nearly all actives have AC50 up to about 23 µM;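 as to AC50: cells exposed to compound for 48 hours before the viability read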). The settings on record: CellTiter-Glo ATP luminescence.
The nature of assay [5]: viability loss in pontine glioma line – cell-based, SU-DIPG-XXV, MIPE5.0, CellTiter-Glo, qHTS, dose response (AID 1347065; cut-off not given, nearly all actives have AC50 up to about 26 µM;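 also: cells exposed to compound for 48 hours before ATP readout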). As to conditions: CellTiter-Glo ATP luminescence.
Assay [6] is described as follows: growth inhibition of DIPG cells – cell-based, MIPE4.0 library, CellTiter-Glo luminescence, qHTS (AID 1347066; cut-off not given, nearly all actives have AC50 up to about 30 µM;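 also: cells exposed to compound for 48 hours before readout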). As to conditions: SU-DIPG-VI viability, CellTiter-Glo ATP luminescence.
Assay [7] in a line: growth inhibition of DIPG cells – cell-based, MIPE5.0 library, qHTS (AID 1347068; cut-off not given, nearly all actives have IC50 up to about 30 µM). The settings on record: SU-DIPG-XXV viability. For orientation: In qHTS, concentration-response curves come from the screen itself.
Assay [8] in a line: viability loss with induced miR-34 in A549 – imaging, A549 dox-inducible miR-34, nuclei and caspase counts, primary screen (AID 1347080;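 active = compounds whose cell count with miR-34 switched on is under 0.7 times the count with it off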). As to conditions: A549 miR-34 inducible, Hoechst nuclei count, 48 h.
The nature of assay [9]: MELAS cybrid and Rieske KO viability enhancers – cell-based, MELAS cybrids, Rieske KO mouse fibroblasts, CellTiter-Glo, primary screen (AID 1508586;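 active = mean z-score across replicates of 1.96 or higher in either the MELAS or the Rieske mutant cell line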;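 also: z relative to plate mean and SD of compound and empty wells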). As to conditions: low glucose.
Assay [10] is described as follows: drug combination growth inhibition, ovarian cancer – cell-based, oncology-focused library, rucaparib conditional, profiling panel (AID 1508598). As to conditions: patient-derived ovarian cancer cells, CellTiter-Glo viability, 144 h, stronger effect = lower value.
Where [11] appears, read: stronger effect = lower value, cell number ratio, induced over uninduced.
Where [12] appears, read: measured here: relative caspase fold change +Dox/-Dox.
Setting [13] is: measured here: total cells with miR-34 induction, stronger effect = lower value.
[14] abbreviates: measured here: total cells without miR-34 induction.
Where [15] appears, read: MELAS cybrid survival, CellTiter-Glo 48 h, stronger effect = higher value.
Setting [16] is: Rieske KO mouse fibroblast survival, CellTiter-Glo 72 h.

Consider `CNC(=O)c1c(-c2ccc(F)cc2)oc2cc(N(CCO)S(C)(=O)=O)c(C3CC3)cc12`, for which the outcome in [1] and in assay [3] was inactive. Also, in assay [2], the half-maximal activity concentration (AC50) is 20.9 µM (active).

On to `O=c1sn(-c2cccc3ccccc23)c(=O)n1Cc1ccccc1`, for which the AC50 in [1] was 23.5 µM (active); in [4], 13.2 µM (active); in assay [5] it was 14.8 µM (active); in [3], 3.72 µM (active).

Consider `Nc1nc2cc(-c3ccc4ncc(C(=O)N5CCOCC5)n4c3)ccc2o1`, for which the AC50 was 18.6 µM (active) in [1], 14.8 µM (active) in assay [4], 9.34 µM (active) in assay [5] and 10.5 µM (active) in assay [3].

As to `Cc1ccc(C(=O)OCc2ccc([C@@H](CN)C(=O)Nc3ccc4cnccc4c3)cc2)c(C)c1`, the AC50 in assay [1] is 12.9 µM (active); in assay [4], 14.4 µM (active); in [5], 9.1 µM (active).

With `COCCOc1nc(-c2ccc(Cl)c(Cl)c2)n(-c2ccc(NC(=O)CCl)cc2)n1`, the AC50 in assay [1] was 1.32 µM (active); in assay [4] it was 2.63 µM (active); in assay [5], 2.95 µM (active); in [3], 2.63 µM (active). In addition, the outcome in assay [6] and in assay [7] was inactive. Moreover, the fold change in assay [8] (setting [11]) is 1.14 (inactive); in assay [8] (setting [12]), 0.519. Moreover, the cell count in assay [8] (setting [13]) worked out at 3760; in assay [8] (setting [14]) it was 3290. The z-score was -0.782 (inactive) in assay [9] (setting [15]) and -7.88 in assay [9] (setting [16]). The viability is 125% (inactive) in assay [10] (at 0.000305 µM, OCI-C5x cells, with rucaparib 10 µM, 100% = cells with rucaparib alone); 115% (inactive) in assay [10] (at 0.000305 µM, OCI-C5x cells, without rucaparib); 104% (inactive) in assay [10] (at 0.000305 µM, OCI-P5x cells, with rucaparib 20 µM, 100% = cells with rucaparib alone); 105% (inactive) in assay [10] (at 0.000305 µM, OCI-P5x cells, without rucaparib); 131% (inactive) in assay [10] (at 0.00122 µM, OCI-C5x cells, with rucaparib 10 µM, 100% = cells with rucaparib alone); 104% (inactive) in assay [10] (at 0.00122 µM, OCI-C5x cells, without rucaparib). Moreover, the viability in [10] (at 0.00122 µM, OCI-P5x cells, with rucaparib 20 µM, 100% = cells with rucaparib alone) was 93.4% (active); in assay [10] (at 0.00122 µM, OCI-P5x cells, without rucaparib) it was 103% (inactive); in assay [10] (at 0.00488 µM, OCI-C5x cells, with rucaparib 10 µM, 100% = cells with rucaparib alone) it was 131% (inactive); in assay [10] (at 0.00488 µM, OCI-C5x cells, without rucaparib), 113% (inactive); in assay [10] (at 0.00488 µM, OCI-P5x cells, with rucaparib 20 µM, 100% = cells with rucaparib alone), 105% (inactive); in assay [10] (at 0.00488 µM, OCI-P5x cells, without rucaparib), 99.8% (active). In addition, the viability is 114% (inactive) in [10] (at 0.0195 µM, OCI-C5x cells, with rucaparib 10 µM, 100% = cells with rucaparib alone); 106% (inactive) in [10] (at 0.0195 µM, OCI-C5x cells, without rucaparib); 103% (inactive) in assay [10] (at 0.0195 µM, OCI-P5x cells, with rucaparib 20 µM, 100% = cells with rucaparib alone); 100% (inactive) in assay [10] (at 0.0195 µM, OCI-P5x cells, without rucaparib); 125% (inactive) in assay [10] (at 0.0781 µM, OCI-C5x cells, with rucaparib 10 µM, 100% = cells with rucaparib alone); 111% (inactive) in assay [10] (at 0.0781 µM, OCI-C5x cells, without rucaparib). Besides, the viability is 95.6% (active) in assay [10] (at 0.0781 µM, OCI-P5x cells, with rucaparib 20 µM, 100% = cells with rucaparib alone); 97.3% (active) in assay [10] (at 0.0781 µM, OCI-P5x cells, without rucaparib); 124% (inactive) in assay [10] (at 0.313 µM, OCI-C5x cells, with rucaparib 10 µM, 100% = cells with rucaparib alone); 112% (inactive) in [10] (at 0.313 µM, OCI-C5x cells, without rucaparib); 96.8% (active) in assay [10] (at 0.313 µM, OCI-P5x cells, with rucaparib 20 µM, 100% = cells with rucaparib alone); 90.6% (active) in assay [10] (at 0.313 µM, OCI-P5x cells, without rucaparib). Moreover, the viability was 97.1% (active) in [10] (at 1.25 µM, OCI-C5x cells, with rucaparib 10 µM, 100% = cells with rucaparib alone); 112% (inactive) in [10] (at 1.25 µM, OCI-C5x cells, without rucaparib); 86.3% (active) in assay [10] (at 1.25 µM, OCI-P5x cells, with rucaparib 20 µM, 100% = cells with rucaparib alone); 86.9% (active) in [10] (at 1.25 µM, OCI-P5x cells, without rucaparib); 2.67% (active) in [10] (at 5 µM, OCI-C5x cells, with rucaparib 10 µM, 100% = cells with rucaparib alone); 92.5% (active) in [10] (at 5 µM, OCI-C5x cells, without rucaparib). For the same molecule, the viability in assay [10] (at 5 µM, OCI-P5x cells, with rucaparib 20 µM, 100% = cells with rucaparib alone) was 1.14% (active); in assay [10] (at 5 µM, OCI-P5x cells, without rucaparib) it was 6.27% (active).

For `CCN(CC)CCNc1ccc(C)c2sc3ccccc3c(=O)c12`, the AC50 was 13.2 µM (active) in assay [1], 20.9 µM (active) in assay [4], 16.6 µM (active) in [5] and 18.6 µM (active) in assay [3].

With `c1ccc(-c2cc(CCC3CCNCC3)c3ccccc3n2)cc1`, the AC50 in assay [1], in [4] and in assay [5] was 23.5 µM (active) throughout.

On to `O=C(O)CCCCC(CCSCc1ccccc1)SCc1ccccc1` (configuration not stated), for which the outcome in assay [1], in assay [4], in assay [5], in assay [6], in [3] and in assay [7] was inactive. The fold change in [8] (setting [11]) is 0.896 (inactive); in assay [8] (setting [12]), 0.838. The results for the cell count in assay [8] (setting [13]) and in assay [8] (setting [14]) were 9470 and 10600, respectively. Further, the z-score in assay [9] (setting [15]) is -0.291 (inactive); in assay [9] (setting [16]) it was 0.614.

What is called AC50 is the concentration at which the activity in the assay is half-maximal. Broadly, the viability is a read-out of living cells in per cent, often relative to untreated cells.

The values above are taken from PubChem BioAssay.
